PubChem BioAssay (NCATS)
Records with an inconclusive call do not appear. The source made the active and inactive calls. Calls come from the whole dose curve; as a rule, active = well fitted curve in the direction sought with a large enough effect; inconclusive = small, poorly fitted or top-dose-only effect, or another doubt; inactive = no such curve, though single readings can be large; an effect the other way counts as inactive or inconclusive.

How the values were obtained:
[1] = test system: NAD(P)H diaphorase (Clostridium kluyveri); experiment: Diaphorse counterscreen qHTS: Assay Interference Panel against the NCATS CANVASS Library (AID 1347362)
Source text: Natural products and their derivatives continue to be wellsprings of nascent therapeutic potential. However, many laboratories have limited resources for biological evaluation, leaving their previously isolated or synthesized compounds largely or completely untested. To address this issue, the Canvass library of natural products was assembled (https://tripod.nih.gov/canvass), in collaboration with academic and industry researchers, for quantitative high-throughput screening (qHTS) across a diverse set of cell-based and biochemical assays. The pure (>85% purity by liquid chromatography/mass spectrometry [LC/MS]) Canvass library of 346 natural products were submitted by 45 academic laboratories and companies around the world. […] The library was formatted into 1536-well plates and evaluated in 50 qHTS (in an 11-pnt concentration series) bioassays with broad scope of disease-relevant mechanisms. The resulting data set from 50 different assays was then systematically analyzed to identify overall trends and specific natural products with interesting biological activities. […]
Assay Interference counterscreen protocol 1. […] Fluorescence signal was acquired via the ViewLux plate reader (PerkinElmer) using an excitation filter 525/20, emission filter 598/25; 1000 light energy, 2 second exposure, 2x binning settings.

[2] = molecular target: Luciferin 4-monooxygenase (Photinus pyralis) (UniProt P08659); experiment: Firefly luciferase counterscreen qHTS: Assay Interference Panel against the NCATS CANVASS Library (AID 1347363); note: potency is the fitted concentration of half-maximal effect
In short: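 Purified P. pyralis luciferase (0.04 ug/mL, 4x reagent) added to Tris-acetate buffer with 0.013 mM D-luciferin, 0.013 mM ATP and 13.3 mM Mg-acetate; compounds preincubated 15 min, then luminescence read after 5 min, RT.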

[3] = SDT Cancer Cell Toxicity qHTS against the NCATS CANVASS Library (AID 1347365);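 note: SDT canine glioma cells 500 per well in 1536 well plates; series mostly up to about 46 µM; nearly all actives have a fitted effect of over 60% in size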
In short: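 Cytotoxicity is measured from cellular ATP: compounds in an 11-point concentration series are pinned onto SDT cells, incubated 72 hr at 37C, then CellTiterGlo is added and luminescence read.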

[4] = KB-3-1 Cancer Cell Toxicity qHTS against the NCATS CANVASS Library (AID 1347366); conditions: outcome: dose series up to 46.1 µM; note: nearly all actives have a fitted effect of over 75% in size
Source text: Natural products and their derivatives continue to be wellsprings of nascent therapeutic potential. However, many laboratories have limited resources for biological evaluation, leaving their previously isolated or synthesized compounds largely or completely untested. To address this issue, the Canvass library of natural products was assembled (https://tripod.nih.gov/canvass), in collaboration with academic and industry researchers, for quantitative high-throughput screening (qHTS) across a diverse set of cell-based and biochemical assays. The pure (>85% purity by liquid chromatography/mass spectrometry [LC/MS]) Canvass library of 346 natural products were submitted by 45 academic laboratories and companies around the world. We collected pure natural products to circumvent deconvolution and structure elucidation due to time and resource limitations. The library was formatted into 1536-well plates and evaluated in 50 qHTS (in an 11-pnt concentration series) bioassays with broad scope of disease-relevant mechanisms. The resulting data set from 50 different assays was then systematically analyzed to identify overall trends and specific natural products with interesting biological activities. Reported herein are the results of each individual qHTS and their corresponding assay protocol. […] National Center for Advancing Translational Sciences (NCATS), Rockville, MD National Institute of Health (NIH), Bethesda, Maryland
Cancer Cell Toxicity qHTS protocol 1. In a 1536 well, tissue culture treated white solid bottom plates (Corning 7494), 5 uL of KB-3-1 cell solution (final concentration of 500 cells / well) was dispensed using the Multidrop Combi dispenser (Thermo Fisher Scientific) into columns 3-48, rows 1-32. DMEM + 10% FBS + 100 U/mL penicillin / 100ug/mL streptomycin media solution was dispensed into column 1-2, row 1-32 also using the Multidrop Combi dispenser. 2. Control and Compounds were pin transferred (~23nL volume) to the assay plates via Wako Pin-tool (Wako Automation, Richmond VA) equipped with a 1536 pin head. The compounds were transferred to columns 5-48 resulting in a final concentration ranging from 0.17 nM to 103 uM. Dose response titration of Bortezomib was pin transferred into column 3, rows 1-32 (2mM; 1:2 dilution; 16 points; n = 2) resulting to a final concentration range of 0.3nM - 9.2uM. 3. The assay plates were further incubated in the at 37C, 5% CO2, 95% Rh for 72 hr. 4. After incubation, 2.5uL of CellTiter-Glo reagent (Promega) was added to the assay plates (column 1-48, rows 1-32) using the Multidrop Combi dispenser. 5. The assay plates were incubated at room temperature for 10 minutes. 6. Luminescence signal was acquired via the ViewLux plate reader (PerkinElmer) using a clear emission filter, 1 sec exposure, and 1x binning settings.

[5] = qHTS for ATAD5 Agonist screened against the NCATS CANVASS Library (AID 1347367);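 note: luciferase reporter driven by ATAD5 which rises upon DNA damage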
In short: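 HEK293T-ATAD5 luc reporter; 2000 cells/well; 5hr settle; cpd 11-pt qHTS; 16hr 37C 5% CO2 dark; viability by CellTiter-Fluor (AFC fluorescence); then luciferase luminescence, 30min RT.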

[6] = G06 Cancer Cell Toxicity qHTS against the NCATS CANVASS Library (AID 1347368); conditions: outcome: dose series up to 46.1 µM; note: nearly all actives have a fitted effect of over 60% in size
In short: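 Cells were plated at 500 per well, then compounds were added over an 11-point range. After 72 hr at 37C, CellTiterGlo was added and luminescence measured as ATP content.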

[7] = MCF7 Cancer Cell Toxicity qHTS against the NCATS CANVASS Library (AID 1347369); conditions: outcome: dose series up to 46 µM
In short: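 Cells seeded at 500/well, then compound pinned. Plates incubated 72 hr at 37C, 5% CO2. CellTiterGlo added; luminescence read.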

[8] = qHTS for ATAD5 Antagonist screened against the NCATS CANVASS Library (AID 1347370);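 note: HEK293T cells carrying an ATAD5 luciferase reporter co-treated with 10 µM 5-fluorouridine; series mostly up to about 46 µM; nearly all actives have a fitted effect of over 65% in size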
Source text: Natural products and their derivatives continue to be wellsprings of nascent therapeutic potential. However, many laboratories have limited resources for biological evaluation, leaving their previously isolated or synthesized compounds largely or completely untested. To address this issue, the Canvass library of natural products was assembled (https://tripod.nih.gov/canvass), in collaboration with academic and industry researchers, for quantitative high-throughput screening (qHTS) across a diverse set of cell-based and biochemical assays. The pure (>85% purity by liquid chromatography/mass spectrometry [LC/MS]) Canvass library of 346 natural products were submitted by 45 academic laboratories and companies around the world. We collected pure natural products to circumvent deconvolution and structure elucidation due to time and resource limitations. The library was formatted into 1536-well plates and evaluated in 50 qHTS (in an 11-pnt concentration series) bioassays with broad scope of disease-relevant mechanisms. The resulting data set from 50 different assays was then systematically analyzed to identify overall trends and specific natural products with interesting biological activities. Reported herein are the results of each individual qHTS and their corresponding assay protocol. Human ATAD5 is a biomarker for identifying gentoxic compounds because ATAD5 protein levels increase post-transcriptionally in response to DNA damage. A cell-based assay is used to detect DNA damage inducers and genotoxic compounds as well. The assay is based upon a luciferase reporter gene under control of ATAD5 that has been stably integrated into HEK 293T cells. Luminescence intensity is proportional to ATAD5 expression. […]
ATAD5 Agonist assay protocol: 1. […] A first readout of fluorescence signal was acquired via the ViewLux (PerkinElmer) plate reader using filter sets for AFC (380-400nmEx/505Em) and 1 second exposure setting. […] 8.#A second readout of luminescence signal was acquired via the ViewLux plate reader using a clear emission filter, 10 second exposure setting.

[9] = J3T Cancer Cell Toxicity qHTS against the NCATS CANVASS Library (AID 1347371); conditions: outcome: dose series up to 46.1 µM
In short: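 Luminescence from CellTiterGlo, reporting cellular ATP, serves as the viability measure after 72 hr compound treatment of J3T canine glioma cells seeded at 500 cells/well.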

[10] = KB-8-5-11 Cancer Cell Toxicity qHTS against the NCATS CANVASS Library (AID 1347364); note: series mostly up to about 46 µM; nearly all actives have a fitted effect of over 75% in size
In short: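 Terse: KB-8-5-11, 500 cells/well, 72 hr, 37C/5% CO2, 11-pt titration, CellTiter-Glo readout; confirmatory runs ± 1uM tariquidar in medium.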

Measured: Potency

Sequence of Luciferin 4-monooxygenase (Photinus pyralis) (P08659 whole entry, looked up): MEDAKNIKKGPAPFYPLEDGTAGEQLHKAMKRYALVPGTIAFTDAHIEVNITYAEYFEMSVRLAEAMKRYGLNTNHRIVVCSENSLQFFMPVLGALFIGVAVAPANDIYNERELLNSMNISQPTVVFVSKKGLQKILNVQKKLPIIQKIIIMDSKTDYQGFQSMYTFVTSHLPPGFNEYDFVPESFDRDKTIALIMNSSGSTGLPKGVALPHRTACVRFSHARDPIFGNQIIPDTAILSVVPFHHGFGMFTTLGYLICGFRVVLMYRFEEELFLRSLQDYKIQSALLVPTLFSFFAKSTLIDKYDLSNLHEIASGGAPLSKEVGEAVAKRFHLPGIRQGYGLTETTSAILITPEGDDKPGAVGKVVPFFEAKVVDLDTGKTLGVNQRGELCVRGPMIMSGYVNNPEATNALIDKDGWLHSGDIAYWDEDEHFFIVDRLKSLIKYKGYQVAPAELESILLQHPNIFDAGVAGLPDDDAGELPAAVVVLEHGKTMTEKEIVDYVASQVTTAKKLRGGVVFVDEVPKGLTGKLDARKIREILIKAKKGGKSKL

O=C(/C=C/C=C/c1ccc2c(c1)OCO2)N1CCCCC1
active: [2] 6.8 µM
inactive: [1] | [3] | [4] | [5] | [6] | [7] | [8] | [9]

C/C(=C\CC/C(C)=C/CC[C@]1(C)CCc2cc(O)cc(C)c2O1)CC/C=C(\C)C(=O)O
inactive: [2] | [10] | [3] | [4] | [5] | [6] | [7] | [8] | [9]

CC(=O)O[C@H]1C[C@@]2(C)[C@@H](CC[C@H]3[C@@]4(C)C=CC(=O)[C@@H](C)[C@@H]4[C@H](OC(C)=O)C(=O)[C@@]32C)/C1=C(\CCC=C(C)C)C(=O)O
inactive: [2] | [10] | [4] | [5] | [7]

CC(C)c1ccc2c(c1)CCC1[C@](C)(C(=O)O)CCC[C@]21C (stereo partly drawn)
inactive: [1] | [2] | [10] | [3] | [4] | [5] | [6] | [7] | [8] | [9]
